According to PubChem BioAssay (NCI):
About 83,000 compounds went through this panel and 20% of them were active in at least one assay; those are over-represented in the sample as a whole.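 Interpretation: 100, growth as untreated; towards 0, rising growth inhibition; 0, no net growth; 0 to -100, cell death. Compounds scoring below 10 were considered active.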 Unmarked numbers belong to inactive results. Calls of active or inactive are those of the source.

These molecules were tested on MDA-MB-468 breast (assay: NCI-60 one-dose screen, 48 h (100 = growth as untreated, 0 = no growth, -100 = all killed)). Details: 10 µM unless noted.
For `O=C(CI)NC1Oc2ccccc2-c2oc(=O)c(-c3ccccc3)cc21` (stereo not given), the growth was -42.3% (active). With `O=C(C1CCC1)N1N=C(c2ccc(-n3ccc(C(F)(F)F)n3)cc2)CC1c1ccc[nH]1` (stereo not given) the growth was 106%. With `COc1cccc(-c2ccc3c(c2)C2CCN(Cc4ccccc4)C3C2)c1` (stereo not given) the growth was 67.9%. `Cc1ccc(-c2cc3nc(C(Cl)Cl)nc(-c4cccs4)n3n2)cc1` showed a growth of 39.5%. With `COc1cc2nnn3c4ncccc4c(N=O)c3c2cc1OC` the growth was -50.9% (active). `CC[n+]1ccc2c(c1)C(=O)c1nccc3c1c-2nc1ccccc13` was tested, and the growth was -52.3% (active). For `COc1ccc(C(=O)c2cc3c(N)c(C(=O)Nc4cccc(Cl)c4C)sc3nc2C)cc1`, the growth was -2.98% (active). With `Cc1cnc(Nc2ccc(OCCN3CCCC3)cc2)nc1Nc1cccc(S(=O)(=O)NC(C)(C)C)c1` the growth was -16.6% (active). With `CSc1nc(N)c2c(n1)NC(c1ccccc1)C1CCc3ccccc3C1=N2` (stereo not given) the growth was 76.4%. In the case of `Cc1c2c(cc[n+]1Cc1ccc(F)cc1)c1ccc(OCc3cccc(F)c3)cc1n2Cc1cccc(F)c1`, the growth is reported as -85.6% (active). With `C[C@@H]1CC[C@@]2(OC1)O[C@H]1C[C@H]3[C@@H]4CC=C5C[C@@H](O[C@@H]6O[C@H](CO)[C@@H](O[C@@H]7O[C@@H](CO)[C@H](O)[C@H]7O)[C@H](O)[C@H]6O[C@@H]6O[C@@H](C)[C@H](O)[C@@H](O)[C@H]6O)CC[C@]5(C)[C@H]4CC[C@]3(C)[C@H]1[C@@H]2C` the growth was -40.3% (active). Work on `CC(=O)C1=NN(c2ccc(Cl)cc2)C(=O)CN1C` yielded a growth of 102%. `OC(c1ccccc1)(c1ccccc1)c1ccccc1-c1ccccc1` was tested, and the growth was 69.1%. `COc1ccc(N=Nc2cc(OC)c(OC)c(OC)c2)cc1` was tested, and the growth was 80.9%. With `C=C(C)[C@@H]1CC[C@]2(CO)CC[C@]3(C)[C@H](CC[C@@H]4[C@@]5(C)CCC(NCCc6ccc(O)cc6)C(C)(C)[C@@H]5CC[C@]43C)[C@@H]12` (stereo not given in full) the growth was -91.7% (active). `CC(C)c1nn(-c2ccccc2)c(N2CCCCC2)c1/C=N/NC(N)=S` showed a growth of 89.6%. Molecule `CCCC(=O)Oc1ccc(CC)cc1` has a growth of 117%. Molecule `Nc1cc(O)cc2cccnc12` has a growth of 109%. In the case of `O=C1Nc2ccc(Br)cc2/C1=N\N=C/c1cn(Cc2ccccc2)c2ccccc12`, the growth is reported as -43% (active). `COc1ccc(-c2nc3ccc(Cc4ccc5nc(-c6ccc(OC)cc6)[nH]c5c4)cc3[nH]2)cc1` was tested, and the growth was -20.2% (active). For `COc1ccc(-n2c(N)c(-c3nc4ccccc4[nH]3)cc(C#N)c2=O)cc1`, the growth was 93.1%. With `O=C(CSc1nc2ccc([N+](=O)[O-])cc2[nH]1)Nc1ccc(F)cc1` the growth was 22.3%. Work on `O=C1Nc2ccccc2/C1=C/c1cn(C(=O)c2c(Cl)cccc2Cl)c2ccccc12` yielded a growth of 32.7%. `CN(CCCN(C)CCC1CCCCC1)CCC1CCCCC1` was tested, and the growth was -76.1% (active). `Fc1ccc(C(c2ccc(F)cc2)C(Cl)Cl)cc1` was tested, and the growth was 104%. Molecule `CCCCN1C(=O)/C(=c2\sc3n(c2=O)NC2C(N=3)N(CC)C(=O)N2CC)c2ccccc21` (stereo not given) has a growth of 14.3%. For `CNC(=O)c1cc(Oc2ccc(NC(=O)c3nc(S(C)(=O)=O)sc3-c3ccc(F)cc3)cc2)ccn1`, the growth was -4.37% (active). With `Cc1cc(NC(=O)CNc2nc(Oc3ccc(F)cc3)nc(-c3ccc(F)cc3)n2)ccc1Cl` the growth was 92.5%. Work on `C=C(CC(=O)OC)C(C)=O` yielded a growth of 102%. With `COc1ccccc1-[n+]1cc(-c2ccc(-c3ccccc3)cc2)n2c1CCCCC2` the growth was -23.5% (active). `CCOC(=O)C1C(=O)C=C(c2ccccc2)CC1c1sc(N(C)Cc2ccccc2)nc1Cl` (stereo not given) showed a growth of 80.9%. Molecule `O=C(CSc1nc2ccccc2c(=O)n1-c1ccccc1)Nc1ccc(S(=O)(=O)Nc2nccs2)cc1` has a growth of 56.4%. In the case of `COc1ccc(-c2[nH]c(=S)n(C(CC3(C)NCC(=O)N3n3c(-c4ccccc4)cc(C)nc3=S)c3ccc(OC)cc3)c(=O)c2Br)cc1` (stereo not given), the growth is reported as -14.9% (active). With `CN(C)c1ccc(-c2c(C#N)c(N)nn2C(=O)c2ccc(NC(=O)c3ccccn3)cc2)cc1` the growth was 119%. Molecule `NNC(=O)Nc1ccccc1` has a growth of 104%. Work on `COc1cc(NCCCN(CC(C)C)C2CCCC2)c2ncccc2c1` yielded a growth of 15.7%. `O=C1C(=O)c2c(nc3ncccn23)-c2ccccc21` was tested, and the growth was -64.9% (active). For `CC(CO)(CO)C(=O)O`, the growth was 99.9%. In the case of `Nc1ccc(C(=O)c2ccc(N)c(Br)c2)cc1Br`, the growth is reported as -0.913% (active). `N#Cc1c(-c2ccc(F)cc2)nc(N=Nc2c(O)[nH]c3ccccc23)nc1N1CCOCC1` was tested, and the growth was 59.1%.
